# Rows were chosen to be rich in hits. Some 0.4% of all compounds tested hit in one or more screens of this group.
# EPAC1 agonist – EPAC1 (human) agonism | EPAC1 agonist qHTS, biochemical assay; response scale: 100% = response to 6.5 mM cAMP | Potency, µM (doses to about 154 µM), for the others: at the highest dose activation, usual class: activators | actives 0.073% (n = 360,000); note: nearly all actives have a fitted effect of over 60% in size
# Target sequence (O95398 whole entry, looked up): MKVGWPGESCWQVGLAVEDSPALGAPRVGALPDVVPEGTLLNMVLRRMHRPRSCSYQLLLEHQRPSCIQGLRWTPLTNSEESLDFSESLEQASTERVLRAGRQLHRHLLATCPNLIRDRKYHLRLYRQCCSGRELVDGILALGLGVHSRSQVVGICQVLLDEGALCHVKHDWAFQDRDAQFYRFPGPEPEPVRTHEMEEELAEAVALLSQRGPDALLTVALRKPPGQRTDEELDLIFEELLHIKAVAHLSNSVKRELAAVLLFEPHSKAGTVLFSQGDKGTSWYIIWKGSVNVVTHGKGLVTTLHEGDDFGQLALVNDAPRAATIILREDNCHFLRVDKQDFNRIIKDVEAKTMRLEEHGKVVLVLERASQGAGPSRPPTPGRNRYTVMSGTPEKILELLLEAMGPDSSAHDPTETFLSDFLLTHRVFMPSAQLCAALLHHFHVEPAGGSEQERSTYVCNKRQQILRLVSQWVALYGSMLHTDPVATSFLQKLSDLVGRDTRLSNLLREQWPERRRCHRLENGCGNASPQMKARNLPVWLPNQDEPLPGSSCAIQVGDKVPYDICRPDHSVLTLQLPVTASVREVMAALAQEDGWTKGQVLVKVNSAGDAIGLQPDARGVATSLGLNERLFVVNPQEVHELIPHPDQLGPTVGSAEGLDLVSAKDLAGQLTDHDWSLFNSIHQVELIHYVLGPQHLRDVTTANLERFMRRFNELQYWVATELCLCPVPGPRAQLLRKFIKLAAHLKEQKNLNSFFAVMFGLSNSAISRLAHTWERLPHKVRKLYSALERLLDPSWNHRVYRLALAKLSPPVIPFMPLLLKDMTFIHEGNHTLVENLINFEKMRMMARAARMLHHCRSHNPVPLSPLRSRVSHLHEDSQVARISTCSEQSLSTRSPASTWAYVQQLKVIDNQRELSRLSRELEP
#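 Read-out is the fluorescence drop as BODIPY-GDP leaves Rap1B (480 nm excitation, 540 nm emission), recorded every 5 minutes over 30 minutes. Reactions held 100 nM EPAC1, 250 nM Rap1B–BODIPY-GDP and 50 uM GDP, with 6.5 mM cAMP setting full activation.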
# ERG Ets-DNA blk – ERG Ets/DNA interaction inhibition | P11308 | fluorescence polarization, His-ERG Ets domain / labelled DNA | Potency, µM (doses to about 76.9 µM), inactives show at the highest dose FP activity, negative = inhibition, actives largely listed as inhibitors | actives 0.028% (n = 370,000) | AID 624246; active = well fitted inhibition curve with a large enough effect in the polarisation, with a control signal flat; inconclusive = small, poorly fitted or top-dose-only effect, or effect the other way, or a change in a side signal; inactive = no such curve, though single readings can be large or run the other way; the % refers to the polarisation;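 note: polarization taken with two DNA probes labelled with fluorescein and Texas red; % of control where 0% means no effect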
#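 His-tagged ERG Ets domain (1 uM in the protein solution; 300mM KCl, 50mM Tris-HCl, 1mM EDTA, 1mM DTT, pH 7.5) received compound, then a probe mix of 5 nM fluorescein-DNA and 100nM Texas-615-DNA. Fluorescence polarization was read for both dyes.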
# EPAC1 antagonist – antagonists of human EPAC1; Potency, µM (series often up to 115 µM), without a hit: top-dose activity change, negative = inhibition, most hits filed as inhibitors; actives 0.14% (n = 360,000); EPAC1 GEF assay, Rap1b-BODIPY-GDP exchange fluorescence; O95398; AID 720709;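 note: plate controls were vehicle for no effect and positive control for full effect; nearly all actives have a fitted effect of over 50% in size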
# RGS4 inh – human RGS4 inhibition; AID 504845; Potency, µM (titrated, usually from 114 µM), inactives show at the highest dose activity change, negative = inhibition, most hits filed as inhibitors; P49798; actives 0.039% (n = 390,000); Transcreener GDP fluorescence polarization, RGS4-accelerated GTP hydrolysis; note: % is set by controls: 0 for no effect and ±100 for the full control effect; nearly all actives have a fitted effect of over 75% in size
#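 MLSMR compounds (23 nl, pin-transferred) preincubated 10 min at room temperature with a 500nM (2x) first reagent, then RGS4 at 900nM (2x) plus Transcreener GDP mix added; fluorescence polarization (620/688 nm) read before and after 90 min at 30 °C.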
# EPAC2 ag – agonists of human EPAC2 (RAPGEF4) | Q8WZA2 | EPAC2 activation, biochemical qHTS; response scale: 100% = 6.5 mM cAMP response | Potency, µM (top dose mostly 154 µM), without a hit: at the top dose activation, most hits filed as activators | actives 0.079% (n = 360,000) | AID 720711; note: nearly all actives have a fitted effect of over 50% in size
#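 Exchange assay: 100 nM EPAC2 with 250 nM Rap1B-BODIPY-GDP and 50 uM GDP. Fluorescence (ex 480/em 540 nm) read every 5 min for 30 min at room temperature. Data normalized to 6.5 mM cAMP as agonist control.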
# EPAC2 antagonist – blocks human EPAC2 exchange factor. Potency, µM (highest dose often 114 µM), for the others: at the highest dose activity, negative = inhibition, actives largely listed as inhibitors. EPAC2 GEF exchange of Rap1B-BODIPY-GDP, fluorescence. actives 0.18% (n = 360,000); note: % is set by controls: 0 for no effect and ±100 for the full control effect; nearly all actives have a fitted effect of over 45% in size
# * = called active by the depositor; i = inactive; ? = inconclusive; . = not tested or not shown; ! = a repeat was not active; [ ] = dose if it differs, or a comment. Unless noted, calls come from the whole dose curve; as a rule, active = well fitted curve in the direction sought with a large enough effect; inconclusive = small, poorly fitted or top-dose-only effect, or another doubt; inactive = no such curve, though single readings can be large; an effect the other way counts as inactive or inconclusive. Potency is the fitted concentration of half-maximal effect.
SMILES,EPAC1 agonist,ERG Ets-DNA blk,EPAC1 antagonist,RGS4 inh,EPAC2 ag,EPAC2 antagonist
O=C1NC(=S)NC(=O)C1=Cc1ccc2c(c1)CCN2CCCCl,15%,1%,-26%,?,2%,-11%
Cc1cc(C(C#N)c2ccc(Cl)cc2)c(Cl)cc1NC(=O)c1cc(I)cc(I)c1O (stereo unspecified),-16%,11%,?,?,-11%,50µM*
Cc1ccccc1N1C(=O)NC(=O)/C(=C\c2ccc3c(c2)CCCN3Cc2ccccc2)C1=O,12%,12%,35µM*,?,-3%,-5%
CC(C)CC1C(=O)N2CCC[C@H]2[C@]2(O)O[C@](NC(=O)[C@@H]3C=C4c5cccc6[nH]c(Br)c(c56)C[C@H]4N(C)C3)(C(C)C)C(=O)N12 (stereo partly specified),.,.,.,11%,.,.
CN(C(=O)Cc1ccc(Cl)c(Cl)c1)[C@H](CN1CCCC1)c1ccccc1,.,.,.,-30%[56.9 µM],.,.
COC1C(C)OC(OC2CC(C)(O)Cc3cc4c(c(O)c32)C(=O)c2c(O)cc3c(c2C4=O)OC2OC3(C)C(O)C(N(C)C)C2O)C(OC)C1(C)OC (stereo unspecified),100µM*,7.1µM*,130%,-43%,12%,10%
COc1ccc2c3c([nH]c2c1)C(C)=NCC3,-10%,-6%,4%,-10%,2%,7%
COC(=O)C1=C(C(=O)OC)C2c3ccccc3C1c1ccccc12,1%,-9%,-20%,-28%,6%,-19%
O=C1NC(=O)N(c2ccccc2F)C(=O)/C1=C/c1ccc(Sc2nc3ccccc3[nH]2)o1,14%,154%,25µM*,?,-1%,-1%
C[C@@H]1O[C@H](O[C@@H]2C[C@@H](O)[C@]3(CO)[C@H]4[C@H](O)C[C@]5(C)[C@@H](C6=CC(=O)OC6)CC[C@@]5(O)[C@@H]4CC[C@]3(O)C2)[C@@H](O)[C@H](O)[C@H]1O,.,.,.,27%[56.9 µM],.,.
O=C(O)Cc1cccnc1C(=O)O,.,.,.,i,.,.
CNC(=O)Oc1ccc2c(c1)[C@]1(C)CCN(C)[C@@H]1N2C,3%,-5%,-6%,-10%[56.9 µM],1%,5%
COCCCn1c(N)c(C(=O)NCCC(C)C)c2nc3ccccc3nc21,23%,-3%,50µM*,-3%,-3%,?
c1ccc2sc(C3(NCC4CC4)CCCCC3)cc2c1,.,.,.,i,.,.
NC(=O)CI,.,.,.,19µM*,.,.
CCN1/C(=C\C=C\C2=[N+](CC)c3ccccc3C2(C)C)C(C)(C)c2ccccc21,79µM*,-161%,94%,-20%,50µM*,73%
COc1ccc(/C=C2/C(=O)N(Cc3ccco3)C(=O)N(C(C)C)C2=O)cc1,-5%,50%,32µM*,?,-10%,40%
CC1=C(O)C(=O)[C@@H]2O[C@@H]2C1=O,.,.,.,i,.,.
c1cc2cc(c1)C[n+]1ccc(c3ccccc31)NCc1ccc(cc1)CNc1cc[n+](c3ccccc13)C2,.,.,.,i,.,.
CCN1C(=O)NC(=O)/C(=C/c2cc(C)n(-c3sc(C)c(C)c3C#N)c2C)C1=O,5%,6%,-14%,?,11%,9%
CCCCn1c(N)c(C(=O)OCCOC)c2nc3ccccc3nc21,10%,?,-1%,-1%,18%,5%
C(=C/c1ccccc1)/CN1CCN(CCOC(c2ccccc2)c2ccccc2)CC1,.,.,.,i,.,.
COc1ccc(N2C(=O)/C(=C/C=C/c3ccccc3[N+](=O)[O-])C(=O)NC2=S)cc1,-4%,2%,45µM*,?,-4%,-8%
COc1ccc(CNC(=O)/C=C\c2ccc3[nH]cc(CCN(C)C)c3c2)cc1,.,.,.,i,.,.
O=C(O)c1cc[c]([Hg][Cl])cc1,-28%,6%,-9%,6.7µM*!,0%,-9%
SMILES,EPAC1 agonist,ERG Ets-DNA blk,EPAC1 antagonist,RGS4 inh,EPAC2 ag,EPAC2 antagonist
CN1CC[C@@]2(C)c3cc(O)ccc3N(C)C12 (stereo partly specified),.,.,.,21µM*,.,.
O=c1[nH]c(=O)n(-c2ccccc2)c(O)c1/C=C/C=Nc1ccccc1,?,.,37%,-5%,0%,54%
Cc1cc(C=C(C#N)C#N)ccc1N1CCCC1,?,?,2%,-25%,100µM*,7%
CCOc1ccc(-n2c(O)c(C=Nc3ccc(N(CC)CC)cc3)c(=O)[nH]c2=O)cc1,-12%,.,9%,-29%,-192%,109%
CCOC(=O)c1c(/N=C/c2c(O)n(-c3cccc(C)c3)c(=O)[nH]c2=O)sc2c1CCCC2,2%,10%,-21%,-17%,8%,5%
CC(C)(C)c1csc(NC(=O)Nc2ccccc2)n1,7%,-1%,?,7%,22%,-17%
NC1C=CC=C(C(=O)O)C1 (stereo unspecified),-3%,-2%,7%,?,6%,-10%
CCOC(=O)c1cc(CC)sc1/N=C/C1C(=O)NC(=S)NC1=O,-2%,16%,4%,-52%,89µM*,201%
CCOP(=S)(OCC)Oc1cc(C)oc(=O)c1,-4%,-9%,-1%,-44%,7%,3%
O=c1nc(/C=C/c2ccc(Cl)cc2Cl)cc(C(F)(F)F)[nH]1,-20%,6%,?,?,-2%,56µM*
CCOc1ccccc1-n1c(O)c(C=Nc2ccc(N(CC)CC)cc2)c(=O)[nH]c1=O,71µM*,-1%,8%,-19%,100µM*,32%
COc1ccc(-n2c(O)c(/C=C/C=Nc3ccccc3)c(=O)[nH]c2=O)cc1,100µM*,.,25%,-8%,?,54%
C=CCN1CCC23c4c5ccc(O)c4OC2/C(=N/N=C2\CCC4(O)C6Cc7ccc(O)c8c7C4(CCN6CC=C)C2O8)CCC3(O)C1C5 (stereo unspecified),.,.,.,i,.,.
CCCOP(=O)(c1ccc(N(C)C)cc1)C(O)c1ccc(Cl)cc1Cl (stereo unspecified),2%,6%,-24%,6%,10%,?
COc1ccc(C(=O)O)cc1OC,9%,-3%,5%,11%,1%,8%
COc1cccc(C2CCN(CC(=O)Nc3cc(Cl)ccc3OC)CC2O)c1 (stereo unspecified),-1%,20µM*,-4%,-12%,9%,-19%
CCN(CC)c1ccc(N=Cc2c(O)n(-c3ccccc3C)c(=O)[nH]c2=O)cc1,100µM*,.,-1%,-32%,89µM*,9%
CCOP(=S)(OCC)Oc1cc(C)nc(C(C)C)n1,12%,-10%,-5%,-53%,-11%,22µM*
NC(N)=Nc1ccc2[nH]c3c(c2c1)C[C@@]1(O)[C@H]2Cc4ccc(O)c5c4[C@@]1(CCN2CC1CC1)[C@H]3O5,-14%,8%,-10%,24µM*,6%,15%
C[C@]12CCC3C(CC[C@]4(O)C[C@@H](O)CC[C@]34C=O)[C@@]1(O)CC[C@@H]2C1=CC(=O)OC1 (stereo partly specified),.,.,.,i,.,.

# Assay outcomes deposited in PubChem BioAssay by National Center for Advancing Translational Sciences (NCATS).
